The panel holds about 83,000 compounds, 20% with a hit somewhere; the sample as a whole holds those more often.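 96-well plates, one dose, 48 hours. Percent growth reported; active if below 10.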 A number with no mark means an inactive call. Calls of active or inactive are those of the source.

Some test systems named below: EKVX NSCLC; SN12C renal; UO-31 renal; TK-10 renal; ACHN renal; CAKI-1 renal; A498 renal; CCRF-CEM leukemia; MOLT-4 leukemia; SR leukemia; OVCAR-8 ovarian; OVCAR-5 ovarian; OVCAR-4 ovarian; OVCAR-3 ovarian; HS 578T breast; NCI/ADR-RES ovarian; SK-OV-3 ovarian; IGROV1 ovarian; RPMI-8226 leukemia.
Experiment in all cases: NCI-60 one-dose screen, 48 h (100 = growth as untreated, 0 = no growth, -100 = all killed)
Common to all, as to conditions: 10 µM unless noted

Consider `O=C(O)c1cn(C2CC2)c2cc(N3CCN(C(=O)Nc4nc(-c5ccc(Cl)cc5)cs4)CC3)c(F)cc2c1=O`, for which the growth in the assay on EKVX NSCLC is 19.6%; with SN12C renal, 7.2% (active); in the assay with UO-31 renal it was 2.13% (active); in the assay with TK-10 renal it was 21.8%; in the assay on ACHN renal, 6.02% (active); in the assay on CAKI-1 renal, 17.1%. The growth in the assay on A498 renal is -3.82% (active); with CCRF-CEM leukemia, 13.6%; with MOLT-4 leukemia, 2.05% (active); with SR leukemia, 11.2%; in the assay on OVCAR-8 ovarian it was 7.37% (active); in the assay with OVCAR-5 ovarian, 27.5%. Further, the growth is 23.7% in the assay on OVCAR-4 ovarian, 5.86% (active) with OVCAR-3 ovarian, 35.5% in the assay on HS 578T breast and 38.1% in the assay with NCI/ADR-RES ovarian.
With `COc1c(N2CC3CCCN(C(C)=O)C3C2)c(F)cc2c(=O)c(C(=O)N[C@H]3C(O)[C@@H](O)C(CO)O[C@H]3O)cn(C3CC3)c12` (stereo not given in full), the growth was 103% in the assay with EKVX NSCLC; 98.9% in the assay with SN12C renal; 92.2% with UO-31 renal; 105% in the assay on TK-10 renal; 105% in the assay with ACHN renal; 101% in the assay with CAKI-1 renal. Besides, the growth was 103% in the assay with A498 renal; 105% in the assay with CCRF-CEM leukemia; 116% in the assay with MOLT-4 leukemia; 108% in the assay on SR leukemia; 107% with OVCAR-8 ovarian; 104% in the assay with OVCAR-5 ovarian. Moreover, the growth in the assay on OVCAR-4 ovarian was 110%; in the assay on SK-OV-3 ovarian, 115%; with IGROV1 ovarian, 114%; with OVCAR-3 ovarian it was 109%; with HS 578T breast it was 105%; in the assay with NCI/ADR-RES ovarian, 110%.
Consider `FC(F)(F)c1cc(Nc2ccc3c(OCCCN4CCOCC4)cccc3n2)ccc1Cl`, for which the growth was 66.9% with SN12C renal; 51% in the assay on UO-31 renal; 76.6% with TK-10 renal; 50.7% in the assay with ACHN renal; 55.9% in the assay with CAKI-1 renal; 67.1% in the assay with A498 renal. Further, the growth in the assay with CCRF-CEM leukemia is 24.8%; with MOLT-4 leukemia, 18.3%; in the assay on RPMI-8226 leukemia, 13.4%; in the assay with OVCAR-8 ovarian it was 75.5%; in the assay with OVCAR-5 ovarian it was 50.5%; in the assay on OVCAR-4 ovarian, 55.4%. The growth in the assay with SK-OV-3 ovarian was 78.5%; in the assay with IGROV1 ovarian, 48.4%; in the assay on OVCAR-3 ovarian, 60.9%; in the assay with HS 578T breast, 55%; in the assay on NCI/ADR-RES ovarian it was 56.2%.
On to `O=C1CCC/C=C\C[C@H]2C=CC(=O)/C2=C/C[C@H](CCc2cccc(C(F)(F)F)c2)O1`, for which the growth in the assay with EKVX NSCLC is -47.6% (active); with SN12C renal, -37.9% (active); in the assay on UO-31 renal, -95.5% (active); in the assay with TK-10 renal, -68.9% (active); in the assay on ACHN renal, -85.1% (active); in the assay with CAKI-1 renal, 12.5%. Also, the growth is -79.7% (active) with A498 renal; 4.33% (active) with CCRF-CEM leukemia; -18.6% (active) in the assay with MOLT-4 leukemia; -4.73% (active) in the assay with SR leukemia; 5.51% (active) in the assay with OVCAR-8 ovarian; -16.9% (active) with OVCAR-5 ovarian. In addition, the growth in the assay with OVCAR-4 ovarian is 12.8%; in the assay on SK-OV-3 ovarian it was -34.9% (active); in the assay with OVCAR-3 ovarian it was -65.8% (active); in the assay on HS 578T breast, 14.3%; in the assay with NCI/ADR-RES ovarian, 1.09% (active).
On to `Cc1nc2ccccc2c(/C=C/c2ccc(Cl)cc2)c1C(=O)/C=C/c1ccc(C(F)(F)F)cc1`, for which the growth in the assay with EKVX NSCLC is -60.1% (active); with SN12C renal it was -70.7% (active); in the assay with UO-31 renal it was -100% (active); in the assay with TK-10 renal, -82.8% (active); in the assay with ACHN renal, -100% (active); in the assay on CAKI-1 renal, -95.4% (active). Besides, the growth with A498 renal was -89.5% (active); in the assay with CCRF-CEM leukemia it was 8.6% (active); in the assay on MOLT-4 leukemia, 0.0825% (active); in the assay on RPMI-8226 leukemia, -30.7% (active); with OVCAR-8 ovarian, 2.79% (active); in the assay on OVCAR-5 ovarian it was -41.6% (active). Also, the growth with OVCAR-4 ovarian was -91% (active); in the assay with SK-OV-3 ovarian, -79.9% (active); in the assay on IGROV1 ovarian, -85.5% (active); in the assay on OVCAR-3 ovarian it was -85.8% (active); in the assay with HS 578T breast, -17.3% (active); in the assay on NCI/ADR-RES ovarian it was -5.17% (active).
Consider `CCCCCCN1C(=O)/C(=c2\sc3n(c2=O)C2C(NN=3)N(CC)C(=O)N2CC)c2ccccc21` (stereo not given), for which the growth is 19.1% in the assay on SN12C renal; -2.09% (active) with UO-31 renal; 3.21% (active) in the assay with TK-10 renal; -43% (active) in the assay with ACHN renal; 4.26% (active) in the assay with CAKI-1 renal; -5.48% (active) with A498 renal. In addition, the growth is 37.8% with CCRF-CEM leukemia; 49.4% in the assay on MOLT-4 leukemia; 44.6% with RPMI-8226 leukemia; -22.3% (active) in the assay with OVCAR-8 ovarian; 32.4% with OVCAR-5 ovarian; -35.5% (active) in the assay on OVCAR-4 ovarian. Moreover, the growth in the assay on SK-OV-3 ovarian is 54.8%; with IGROV1 ovarian it was 24.2%; in the assay on OVCAR-3 ovarian it was -50.2% (active); with HS 578T breast, 4.83% (active); with NCI/ADR-RES ovarian, -23.1% (active).
For the compound `O=C1CN(CCN2CC(=O)N(Cc3ccccc3)C(=O)C2)CC(=O)N1Cc1ccccc1`, the growth is 99.2% in the assay on EKVX NSCLC; 98.6% in the assay with SN12C renal; 76.3% in the assay with UO-31 renal; 111% in the assay with TK-10 renal; 106% in the assay with ACHN renal; 92.8% with CAKI-1 renal. Further, the growth is 89.7% in the assay on A498 renal; 94.3% in the assay with CCRF-CEM leukemia; 92.3% in the assay on MOLT-4 leukemia; 108% in the assay on SR leukemia; 99.5% in the assay with RPMI-8226 leukemia; 109% with OVCAR-5 ovarian. The growth is 106% with OVCAR-4 ovarian; 113% with SK-OV-3 ovarian; 109% in the assay on IGROV1 ovarian; 109% in the assay on OVCAR-3 ovarian; 96.7% in the assay on HS 578T breast; 103% in the assay on NCI/ADR-RES ovarian.
`CCCCNC(=O)Oc1ccc(/C(=C(\C)c2ccc(Cl)cc2)c2ccc(OCCN(CC)CC)cc2)cc1`: the growth with SN12C renal was 75.4%; in the assay with UO-31 renal, 47.8%; with TK-10 renal, 88.6%; with ACHN renal, 93.7%; with CAKI-1 renal, 81.4%; in the assay on A498 renal, 71%. Besides, the growth in the assay on CCRF-CEM leukemia was 64.4%; in the assay on MOLT-4 leukemia, 58.4%; with SR leukemia, 3.33% (active); in the assay on RPMI-8226 leukemia, 63.9%; in the assay on OVCAR-5 ovarian, 73.4%; with OVCAR-4 ovarian it was 69.6%. Also, the growth in the assay with SK-OV-3 ovarian was 75.3%; with IGROV1 ovarian, 81.6%; in the assay on OVCAR-3 ovarian, 69.1%; with HS 578T breast it was 74.4%; in the assay with NCI/ADR-RES ovarian, 81.4%.
As to `Cc1[nH]c(C(=O)Nc2ccc(C(=O)N3CCNCC3)cc2OC(C)C)c(Cl)c1Cl`, the growth in the assay with EKVX NSCLC is 82.8%; in the assay with SN12C renal, 80.1%; with UO-31 renal, 47.9%; in the assay with TK-10 renal, 79.2%; in the assay on ACHN renal it was 67.7%; with CAKI-1 renal, 48.8%. Moreover, the growth with A498 renal was 64.4%; with CCRF-CEM leukemia, 27.7%; in the assay with MOLT-4 leukemia, 54.1%; in the assay on SR leukemia, -34.3% (active); with OVCAR-8 ovarian, 87.1%; in the assay on OVCAR-5 ovarian, 90.3%. Moreover, the growth with OVCAR-4 ovarian is 81.9%; in the assay with IGROV1 ovarian it was 69.5%; with OVCAR-3 ovarian it was 71.4%; with HS 578T breast, 73%; in the assay with NCI/ADR-RES ovarian, 80.5%.

Source of the values: PubChem BioAssay (NCI).
